The list is not random: actives were taken first. Their share in the collection is about 19%.
HT1080 IDH1KD tx = HT-1080 IDH1 knockdown cell toxicity (counter line); Potency, µM (titrated, usually from 46.1 µM), actives largely listed as cytotoxic; AID 686971; 360,000 compounds, 2% hits; HT-1080 IDH1 knockdown viability, ATP luminescence, 48 h
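% activity derives from luminescence (CellTiter-Glo), normalised to DMSO and no-cell wells. HT-1080-IDH1KD cells, 750/well, had 48 h compound exposure at 37 °C.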
HT1080-NT tox = kills 2HG-producing HT-1080-NT fibrosarcoma cells; HT-1080-NT fibrosarcoma viability, CellTiter-Glo ATP luminescence, 48 h; Potency, µM (top dose mostly 46.1 µM), usual class: cytotoxic; 360,000 compounds, 1.6% hits; AID 686970;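 note: NT is the 2HG producing partner of a matched IDH1 knockdown line; nearly all actives have a fitted effect of over 55% in size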
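750 cells/well, RPMI + 5% FBS; 2 h settle, compound pin-transfer, 48 h at 37 degrees C. CellTiter-Glo 10 min RT, luminescence. Normalized to DMSO and media-only wells.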
IL-1B inflam inh = inhibitors of inflammasome signaling (IL-1 beta secretion); THP-1 LPS/ATP IL-1B secretion, AlphaLISA, 16 h; hits give low values; activity change, % at 57.5 µM; 360,000 compounds, 4.7% hits; AID 743279; in the data active = activity change below about -50%; inconclusive = mostly about -30% to -49%
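THP-1 cells pretreated 1 hr with compounds (up to 57.5 uM final), then stimulated with LPS (250 ng/mL final) plus ATP (1.25 mM final); secreted IL-1B measured by AlphaLISA after 16 hr, decreased signal indicating inhibition.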
TDP1 cell CPT = growth inhibition of DT40 Tdp1-/-;hTDP1 cells with camptothecin (screen for TDP1 inhibitors) | Potency, µM (highest dose often 46.2 µM), actives largely listed as inhibitors | 420,000 compounds, 12% hits | chicken DT40 Tdp1-/-;hTDP1 cells + 20 nM CPT, ATP luminescence, 48 h; note: nearly all actives have a fitted effect of over 55% in size
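Chicken DT40 Tdp1-/- cells complemented with human TDP1, 400 cells/well, exposed to compounds plus 20 nM camptothecin for at least 48 h at 37 C; viability read as ATP content by CellTiter-Glo luminescence.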
DT40 TDP1 no CPT = qHTS for Inhibitors of human tyrosyl-DNA phosphodiesterase 1 (TDP1): qHTS in cells in absence of CPT; DT40 Tdp1-/- hTDP1 cells, no CPT, ATP luminescence, 48 h; Potency, µM (top dose mostly 46.2 µM), usual class: inhibitors; 420,000 compounds, 15% hits; AID 686978, 2013; note: nearly all actives have a fitted effect of over 55% in size
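Growth of hTDP1-complemented DT40 Tdp1-knockout cells is measured by ATP luminescence after at least 48 hr compound exposure at 37 °C, with DMSO substituting for the 20 nM CPT used in the parallel screen.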
ELG1 DNA repair = inhibitors of ELG1-dependent DNA repair in HEK293T cells; HEK293T ELG1-luciferase reporter, luminescence, 16 h; DNA damage induced by 5-fluorouridine; Potency, µM (series often up to 46.1 µM), usual class: inhibitors; 330,000 compounds, 2.3% hits; AID 504467; note: nearly all actives have a fitted effect of over 55% in size
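5-Fluorouridine DNA damage + compound/DMSO, 2,000 cells/well, 16 h, 37 °C/5% CO2. ONE-Glo, 30 min RT, luminescence. Readout = decrease in reporter signal.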
A number is an active result; . = inactive; ? = inconclusive; / = no result shown; [ ] = dose if it differs, or a comment. Unless noted, calls come from the whole dose curve; as a rule, active = well fitted curve in the direction sought with a large enough effect; inconclusive = small, poorly fitted or top-dose-only effect, or another doubt; inactive = no such curve, though single readings can be large; an effect the other way counts as inactive or inconclusive.

SMILES	HT1080 IDH1KD tx	HT1080-NT tox	IL-1B inflam inh	TDP1 cell CPT	DT40 TDP1 no CPT	ELG1 DNA repair
O=C1C2CCN(CC2)C12CC2c1ccc(C(F)(F)F)cc1 (configuration not stated)	.	.	.	.	.	.
O=C(NCc1ccco1)c1ccc(Cn2c(=O)c3ccccc3n(Cc3cccc(F)c3)c2=O)cc1	.	.	.	?	?	.
O=C1NC2CCCCN2C12CCN(CCCN1c3ccccc3CCc3ccc(Cl)cc31)CC2 (configuration not stated)	/	/	/	?	24µM	/
CC1(C)NC(=S)C(C)(C)N1N=O	.	.	.	.	.	/
CN(C)c1nc(OCCNC(=O)COc2ccc(Cl)cc2Cl)nc(N2CCCCC2)n1	.	.[9.24 µM]	.	9.2µM	12µM	?
O=[N+]([O-])c1nccn1CC(O)CN1CC1 (configuration not stated)	.	.	.	12µM	10µM	/
Cc1cccc(C)c1-n1nnnc1C(C1CC1)N1CCC(n2c(=O)[nH]c3ccccc32)CC1 (configuration not stated)	.	.	.	?	?	/
CC(C)CC(N)c1csc(NC(=O)Nc2ccccc2-c2ccccc2)n1 (configuration not stated)	.	?	?	23.1µM	18.4µM	/
Cc1ccccc1CN1CCN(c2ccc(Cl)cc2)CC1	.	.	.	.	?	.
COc1ccc(CC2(CCc3ccncc3)C(=O)NC(=O)NC2=O)cc1	.	.	.	.	.	.
Cc1ccc(O)c(C)c1	.	.	.	.	.	.
CC(C)NC(=O)N1CCC2(CC1)CCN(C(=O)Oc1ccccc1)CC2	/	/	/	.	?	/
Cc1cc(C=C2C(=O)N(C)C(=O)N(C)C2=O)c(C)n1-c1ccccc1	.	.	.	.	.	.
CCOc1ccc2nc(N3CCC(C(=O)Nc4ccc(Br)cc4F)CC3)sc2c1	/	/	/	12µM	13µM	/
CCCCn1c(O)c(/C=N/N2CCOCC2)c(=O)[nH]c1=S	.	.	.	.	.	.
C[C@]12CCC3C(CC[C@H]4C[C@@H](O)CC[C@]34C)C1CC[C@@H]2OC(=O)[C@H](N)CCCCN (some centres not stated)	.	.	-72	?	?	.
CCN1C[C@@]2(COC)C3[C@@H](OC)[C@H]4[C@@H]1[C@@]3(C1C[C@@]3(O)[C@H](OC(=O)c5ccccc5)C1[C@]4(OC(C)=O)[C@@H](O)[C@H]3OC)[C@@H](OC)C[C@H]2O (some centres not stated)	.	.	.	.	.	/
COc1ccc(-c2oc3cc(OC)ccc3c(=O)c2O)cc1	/	/	/	11.9µM	11.9µM	/
O=C1C2CCCC1C(N1CCCCC1)CC2 (configuration not stated)	.	.	.	.	.	.
Cc1ccccc1-n1c(/C=C/c2ccc(N(C)C)cc2)nc2ccccc2c1=O	/	/	/	16µM	13µM	/
O=C(O)c1cccc(NC(=O)N2C[C@H]3C[C@@H](C2)c2cccc(=O)n2C3)c1	.	.	.	.	.	.
CCN(CC)Cc1nccn1-c1ccc([N+](=O)[O-])cc1C(=O)c1ccccc1Cl	/	/	/	.	6µM	/
Cc1cc(=O)oc2c(C)c(OCC(=O)N3CCC(C(=O)O)(c4ccccc4)CC3)ccc12	.	.	.	.	.	.
O=C1CC(N2CC=C(c3ccccc3)CC2)C(=O)N1c1ccc(F)cc1 (configuration not stated)	.	.	.	15µM	18µM	.
CN1CC2CN(Cc3ccccc3)S(=O)(=O)C2C1 (configuration not stated)	.	?	.	.	.	/
N#CC(C#N)=Cc1ccc(C=C(C#N)C#N)cc1	23µM	?	-83	3.7µM	4.6µM	.
C[C@]12CCC3[C@@H](CCC4=CC(=O)CC[C@@]43C=O)C1CCC2=O (some centres not stated)	.	.	.	.	.	.
CC(=NCCC1=CCCCC1)c1c(O)n(C)c(=O)n(C)c1=O	.	.	.	10µM	23µM	?

Screens deposited in PubChem BioAssay by National Center for Advancing Translational Sciences (NCATS).
